Shown are actives, neighbours in structure and some others; about 4.5% of the full set was active somewhere.
PfHsp90 set2 = inhibits growth of yeast expressing Plasmodium falciparum Hsp90. S. cerevisiae expressing PfHsp90, BacTiter-Glo ATP, 48 h; yeast lacking PDR1 and PDR3 efflux regulators. inhibition, % at 9.4 µM. hit rate 0.32% among 310,000;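 active means every replicate shows inhibition above about 80%, whatever the replicate mean, limit read from the data; inconclusive means mean inhibition reaches the set limit but some replicate falls short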;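 further: 0% = DMSO neutral controls and 100% = 20 µM radicicol positive controls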
tim10-1 inh = tim10-1 yeast growth inhibition; S. cerevisiae tim10-1 ts strain growth, BacTiter-Glo, 24 h; inhibition, % at 20 µM; hit rate 2.2% among 330,000; AID 463190;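 active means inhibition of at least 40%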;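 further: mutant grown at 25 °C; 0% = DMSO wells with yeast and 100% = wells holding no yeast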
SKKanGAS inh = SKKanGAS growth inhibition; inhibition, % at 7.5 µM; hit rate 1.3% among 300,000; S. pyogenes SKKanGAS, kanamycin growth, BacTiter-Glo, 6 h; AID 1662;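 active means mean replicate score, as percent of positive control median, at least 50; inconclusive means mean below 50 but one replicate at or above 50; inactive means mean and every replicate below 50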;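 further: strain carries kanamycin resistance gene driven by streptokinase promoter and grows in 40 µg/ml kanamycin; loss of luminescence reflects streptokinase promoter inhibition or plain growth inhibition; 0% = median of DMSO wells and 100% = positive control at its reference dose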
tim23-1 inh = tim23-1 yeast growth inhibition | S. cerevisiae tim23-1 growth, BacTiter-Glo luminescence, 24 h | inhibition, % at 20 µM | hit rate 1.3% among 330,000;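 active means growth inhibition of the mutant yeast at or above 50%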;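 further: temperature-sensitive mutant grown at 25 °C; plate controls were DMSO-treated mutant yeast for no effect and medium wells lacking yeast for full effect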
NALP3 yeast inh = NALP3 inhibition in yeast; AID 2825; Yeast reconstituted NLRP3/ASC/caspase-1, beta-gal luminescence, 24 h; hit rate 0.39% among 330,000; inhibition, % at 10 µM;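 active means inhibition of 50% or more; inactive means inhibition below 50%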;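 further: plate controls were induced DMSO wells for no effect and uninduced yeast grown without galactose for full effect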
TIM10 inh = growth inhibitors of TIM10 yeast strain; S. cerevisiae TIM10 strain growth, BacTiter-Glo luminescence, 24 h; inhibition, % at 10 µM; hit rate 1.4% among 330,000; AID 463195;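 active means inhibition of 40% or more at the single tested concentration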;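 further: wild-type TIM10 isogenic control strain grown at permissive 25 °C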
tim10-1 conf = tim10-1 yeast growth inhibition, confirmed | AID 463213 | S. cerevisiae tim10-1 ts strain growth, BacTiter-Glo, 24 h | inhibition, % at 20 µM | hit rate 56% among 7,400 | shares compounds with tim10-1 inh;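 active means inhibition of yeast growth at or above a set limit in either of two repeat tests at 20 µM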;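 further: tim10-1 mutant grown at permissive 25 °C to find synthetic lethal compounds; 0% = DMSO yeast wells and 100% = medium wells without yeast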
tim10 confirm = TIM10 yeast growth inhibition, confirmed; shares compounds with TIM10 inh; S. cerevisiae tim10 strain growth, BacTiter-Glo luminescence, 24 h; inhibition, % at 10 µM; hit rate 63% among 4,600; AID 463215;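 active means inhibition of yeast growth at or above a set limit in either of two replicates at 10 µM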;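 further: this counterscreen used the strain with wild-type TIM10; 0% = yeast with DMSO and 100% = medium wells lacking yeast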
tim23-1 conf = tim23-1 yeast growth inhibition, confirmed. shares compounds with tim23-1 inh. S. cerevisiae tim23-1 growth, BacTiter-Glo luminescence, 24 h. inhibition, % at 20 µM. hit rate 83% among 4,400;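 active means inhibition above about 39% in either of two replicate wells at 20 µM, limit read from the data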;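 further: temperature-sensitive tim23-1 mutant grown at 25 °C; 0% = DMSO wells with yeast and 100% = medium wells without yeast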
Active calls of the source: *; ? = inconclusive; · = no result given.

SMILES	PfHsp90 set2	tim10-1 inh	SKKanGAS inh	tim23-1 inh	NALP3 yeast inh	TIM10 inh	tim10-1 conf	tim10 confirm	tim23-1 conf
COc1ccc(C2=NNC(c3ccco3)=Nc3ccc(F)cc32)cc1	-10	16	3	37	21	10	·	·	·
Cc1ccc(S(=O)(=O)Nc2c(C)n(C)n(-c3ccccc3)c2=O)cc1C(=O)NCc1ccco1	-3	·	·	·	·	·	·	·	·
O=C(NC(=S)Nc1ccccc1N1CCOCC1)c1cccs1	-74	52*	6	59*	-37	57*	36*	38*	60*
O/N=C/c1cn(-c2ccccc2)nc1-c1ccc2c(c1)OCCO2	-16	16	-11	-34	35	40	·	-3	·
N/C(Cc1ccc([N+](=O)[O-])cc1)=N\OC(=O)c1ccccc1Br	-70	52*	1	62*	20	88*	56*	-8	88*
COc1ccc(C(=O)c2c(C(F)(F)F)oc3c2C(=O)c2ccccc2C3=O)cc1OC	-23	52*	100*	67*	4	38	40*	·	68*
C=C(C(=O)c1ccccc1)C(C)CC(=O)c1ccccc1 (configuration not stated)	16	44*	12	55*	17	49*	60*	56*	48*
COc1ccc(NC(=O)/C(C#N)=C/c2ncc([N+](=O)[O-])n2C)c(OC)c1	15	58*	19	84*	48	25	66*	·	81*
Cc1ccc(C(=O)/C=C/c2cc(Br)cc(Br)c2O)o1	-5	53*	66*	65*	35	38	50*	·	66*
Cc1cccc(C)c1NC(=O)c1cccc2c1C(=O)N(C1CCCCC1)C2	0	56*	-1	55*	16	18	11	·	38
S=c1[nH]nc(-c2ccc(Cl)cc2)n1/N=C/C=C/c1ccco1	-6	45*	3	51*	1	36	29	·	38
COc1ccc(-c2cc3nc(C)cc(N)n3n2)cc1	63	62*	41	54*	14	47*	44*	14	64*
CC(=O)Nc1ccc(S(=O)(=O)NCC(=O)OCC(=O)NNC(=O)c2ccccc2)cc1	-29	-17	·	-4	18	2	·	·	·
Cc1nc2ccccc2n1CC(=O)OCC(=O)N1CCC(C)CC1	·	-8	·	2	22	-4	·	·	·
Cc1ccc2nc(Nc3ccc(F)cc3)c3nncn3c2c1	-13	1	-6	37	21	29	·	·	·
CC(c1ccccc1)N1C(=O)/C(=C/c2ccncc2)SC1=S (configuration not stated)	-12	66*	6	73*	41	62*	61*	73*	28
CN(CC(=O)Nc1ccccc1Cl)C(=O)c1ccc(-c2cccc(C(F)(F)F)c2)o1	-9	21	5	23	6	-4	·	·	·
Cc1ccc(C(=O)NC(C#N)=C(Cl)Cl)cc1	·	51*	-3	69*	18	45*	41*	30	62*
Fc1ccc(CNC(=S)Nc2cccc(Cl)c2)cc1	-8	48*	19	50*	14	38	41*	·	52*
COC(=O)/C(=C/c1cccnc1)NC(=O)c1ccccc1	-36	-7	-18	1	14	7	·	·	·
COc1ccc(/C=C/C=C2\N=C(SC)SC2=O)cc1	14	51*	4	72*	-2	57*	38*	-2	22
CCOC(=O)C1=CNS(=O)(=O)NC1c1ccc(C[C@H](NC(=O)CNC(=O)CCc2ccccc2)C(N)=O)cc1 (some centres not stated)	10	-3	·	11	·	-7	·	·	·
CC(C)CCC1(C)NC(=O)N(CC(=O)NCC(=O)Nc2ccc(F)c(F)c2F)C1=O (configuration not stated)	-2	-6	·	-16	3	-8	·	·	·
CC(C)NC(=O)/C(C#N)=C/c1cccc(NC(=O)c2ccccc2Cl)c1	-2	70*	5	78*	21	63*	67*	1	67*
Cc1ccc(S(=O)(=O)Nc2ccc(S(=O)(=O)Nc3nccs3)cc2)c([N+](=O)[O-])c1	-24	54*	2	50*	14	52*	55*	47*	52*
SMILES	PfHsp90 set2	tim10-1 inh	SKKanGAS inh	tim23-1 inh	NALP3 yeast inh	TIM10 inh	tim10-1 conf	tim10 confirm	tim23-1 conf
Cc1nn2c(-c3ccncc3)nnc2c2ccccc12	-59	57*	·	52*	17	76*	65*	74*	43*
COC(=O)c1ccc(/C=C(\C#N)C(=O)NC(C)c2ccccc2)cc1 (configuration not stated)	-15	64*	-2	66*	0	61*	62*	57*	58*
COc1ccc(OC)c(NC(=O)C2COc3ccccc3O2)c1 (configuration not stated)	-6	18	-18	26	26	12	·	·	·
c1ccc(-c2noc(-c3ccc4c(c3)OCO4)n2)nc1	69	49*	76*	52*	21	34	40*	·	60*
CC(=O)Oc1ccc2c(=O)c(-c3nc4ccccc4s3)coc2c1	·	69*	10	65*	18	86*	24	49*	72*
CCc1ccccc1NC(=O)CC1CS(=O)(=O)CC1CC(=O)Nc1ccccc1CC (configuration not stated)	11	11	-3	-1	5	6	·	·	·
Cc1c(N2C(=O)/C(=C/C3CC=CCC3)SC2=S)c(=O)n(-c2ccccc2)n1C (configuration not stated)	·	48*	0	51*	19	40	35*	·	47*
Cc1c(C)n(CC(O)CN2C(=O)c3ccccc3S2(=O)=O)c2ccccc12 (configuration not stated)	-11	66*	9	74*	-3	43*	65*	49*	89*
CC(=O)Nc1cc(C)nn1-c1nc(C)cc(C)n1	11	9	3	2	-2	-15	·	·	·
O=C(CSC(=S)N1CCCC1)c1cc(Br)cc(Br)c1O	·	58*	14	52*	15	57*	46*	48*	66*
COC1OC2COC(c3ccccc3)OC2C(OC(C)=O)C1OC(C)=O (configuration not stated)	0	·	·	·	·	·	·	·	·
CCOC(=O)c1c(NC(N)=O)sc(C)c1C	-4	14	-3	17	13	11	·	·	·
